From PubChem BioAssay (EPA / NIEHS) come the findings set out here.

Read-out in assay [1]: Tissue plasminogen activator (tPA), PLAT (gene 5327)
The assay can be described thus: BSK_BE3C_tPA: BioMAP Diversity Plus: BE3C Assay for Tissue plasminogen activator (tPA) Biomarker Activity (AID 2283041).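 On outcome: tPA level quantified by ELISA one day after compound addition.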 The conditions noted are these: primary human bronchial epithelial cells; actives raise or lower the signal. The method, boiled down: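 Using human lung primary bronchial epithelial cells, tPA was measured by ELISA 24 h after dosing; data fitted relative to DMSO.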

Read-out in assay [2]: Interleukin-8 (IL8), CXCL8 (gene 3576)
The assay can be described thus: BSK_CASM3C_IL8: BioMAP Diversity Plus: CASM3C Assay for Interleukin-8 (IL8) Biomarker Activity (AID 2283042).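 Further: IL-8 protein level quantified by ELISA.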 The conditions noted are these: primary human coronary artery smooth muscle cells; actives raise or lower the signal.

Read-out in assay [3]: Human Leukocyte Antigen - DR isotype (HLADR), HLA-DRA (gene 3122)
The assay can be described thus: BSK_CASM3C_HLADR: BioMAP Diversity Plus: CASM3C Assay for Human Leukocyte Antigen - DR isotype (HLADR) Biomarker Activity (AID 2283043).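 Further: cell-surface HLA-DR protein level quantified by ELISA.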 Conditions: primary human coronary artery smooth muscle cells; actives raise or lower the signal.

Read-out in assay [4]: Macrophage colony-stimulating factor (MCSF), CSF1 (gene 1435)
The assay can be described thus: BSK_CASM3C_MCSF: BioMAP Diversity Plus: CASM3C Assay for Macrophage colony-stimulating factor (MCSF) Biomarker Activity (AID 2283044).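 Further: M-CSF protein amount quantified by ELISA after 24 h exposure.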 The conditions noted are these: primary human coronary artery smooth muscle cells; actives raise or lower the signal.

Read-out in assay [5]: Low-density lipoprotein receptor (LDLR), LDLR (gene 3949)
The assay can be described thus: BSK_CASM3C_LDLR: BioMAP Diversity Plus: CASM3C Assay for Low-density lipoprotein receptor (LDLR) Biomarker Activity (AID 2283045).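 Further: LDLR protein level on the cell surface quantified by ELISA.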 Conditions: primary human coronary artery smooth muscle cells; actives raise or lower the signal.

Read-out in assay [6]: Monocyte Chemoattractant Protein-1 (MCP1), CCL2 (gene 6347)
The assay can be described thus: BSK_CASM3C_MCP1: BioMAP Diversity Plus: CASM3C Assay for Monocyte Chemoattractant Protein-1 (MCP1) Biomarker Activity (AID 2283046).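 Further: MCP-1 level quantified by ELISA 24 h after dosing.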 The conditions noted are these: primary human coronary artery smooth muscle cells; actives raise or lower the signal.

Assay [7] can be described thus: BSK_CASM3C_Proliferation: Cell Proliferation Assessment in the BioMAP Diversity Plus: CASM3C Assay (AID 2283047).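 Further: sulforhodamine B total protein stain as relative cell number at 560 nm; sub-confluent cells exposed 48 h before staining; fitted both ways against DMSO so gain or loss of cell number.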 Conditions: primary human coronary artery smooth muscle cells.
Read-out in assay [8]: Monokine induced gamma interferon (MIG), CXCL9 (gene 4283)
Kind of assay: BSK_CASM3C_MIG: BioMAP Diversity Plus: CASM3C Assay for Monokine induced gamma interferon (MIG) Biomarker Activity (AID 2283048).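 Further: MIG protein level measured by ELISA.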 The conditions noted are these: primary human coronary artery smooth muscle cells; actives raise or lower the signal.

Read-out in assay [9]: serum amyloid A (SAA), SAA1 (gene 6288)
Kind of assay: BSK_CASM3C_SAA: BioMAP Diversity Plus: CASM3C Assay for serum amyloid A (SAA) Biomarker Activity (AID 2283049).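 Further: SAA protein level quantified by ELISA.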 The conditions noted are these: primary human coronary artery smooth muscle cells; actives raise or lower the signal.

Assay [10] in a line: BSK_CASM3C_SRB: Viability Assessment in the BioMAP Diversity Plus: CASM3C Assay (AID 2283050).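 Further: cells exposed to compound for 24 h.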 The conditions noted are these: primary human coronary artery smooth muscle cells.
Read-out in assay [11]: Thrombomodulin, THBD (gene 7056)
The assay can be described thus: BSK_CASM3C_Thrombomodulin: BioMAP Diversity Plus: CASM3C Assay for Thrombomodulin Biomarker Activity (AID 2283051).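 Further: thrombomodulin protein level measured by ELISA 24 h after dosing.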 The conditions noted are these: primary human coronary artery smooth muscle cells; actives raise or lower the signal.

Read-out in assay [12]: Tissue Factor, F3 (gene 2152)
Kind of assay: BSK_CASM3C_TissueFactor: BioMAP Diversity Plus: CASM3C Assay for Tissue Factor Biomarker Activity (AID 2283052).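 Further: cell surface tissue factor protein level read by ELISA.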 The conditions noted are these: primary human coronary artery smooth muscle cells; actives raise or lower the signal.

Read-out in assay [13]: Interferon-gamma inducible Protein 10 (IP10), CXCL10 (gene 3627)
The assay can be described thus: BSK_hDFCGF_IP10: BioMAP Diversity Plus: hDFCGF Assay for Interferon-gamma inducible Protein 10 (IP10) Biomarker Activity (AID 2283053). Conditions: primary human foreskin fibroblasts; actives raise or lower the signal. The method, boiled down: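 Chemical-treated human skin fibroblasts (primary) were sampled at 24 h for IP-10 by ELISA. Both increases and decreases relative to DMSO were scored.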

Read-out in assay [14]: Urokinase-type plasminogen activator receptor (uPAR), PLAUR (gene 5329)
Kind of assay: BSK_CASM3C_uPAR: BioMAP Diversity Plus: CASM3C Assay for Urokinase-type plasminogen activator receptor (uPAR) Biomarker Activity (AID 2283054).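 Further: cell-surface uPAR protein level quantified by ELISA.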 Conditions: primary human coronary artery smooth muscle cells; actives raise or lower the signal.

Read-out in assay [15]: Vascular cell adhesion molecule 1 (VCAM1), VCAM1 (gene 7412)
The assay can be described thus: BSK_CASM3C_VCAM1: BioMAP Diversity Plus: CASM3C Assay for Vascular cell adhesion molecule 1 (VCAM1) Biomarker Activity (AID 2283055).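 Further: VCAM-1 protein level quantified by ELISA on the cells.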 The conditions noted are these: primary human coronary artery smooth muscle cells; actives raise or lower the signal.

Read-out in assay [16]: Collagen III, COL3A1 (gene 1281)
Kind of assay: BSK_hDFCGF_CollagenIII: BioMAP Diversity Plus: hDFCGF Assay for Collagen III Biomarker Activity (AID 2283056). The conditions noted are these: primary human foreskin fibroblasts; actives raise or lower the signal. The method, boiled down: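 Human foreskin fibroblast primary cultures sampled 24 h after dosing; Collagen III quantified by ELISA. Signal fitted bidirectionally against DMSO baseline.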

Read-out in assay [17]: Epidermal growth factor receptor (EGFR), EGFR (gene 1956)
The assay can be described thus: BSK_hDFCGF_EGFR: BioMAP Diversity Plus: hDFCGF Assay for Epidermal growth factor receptor (EGFR) Biomarker Activity (AID 2283057). The conditions noted are these: primary human foreskin fibroblasts; actives raise or lower the signal. The method, boiled down: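 Cell-based multiplexed assay in primary human foreskin fibroblasts. EGFR is read by ELISA 24 h after treatment and compared with DMSO controls.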

Read-out in assay [18]: Interleukin-8 (IL8), CXCL8 (gene 3576)
Kind of assay: BSK_hDFCGF_IL8: BioMAP Diversity Plus: hDFCGF Assay for Interleukin-8 (IL8) Biomarker Activity (AID 2283058). Conditions: primary human foreskin fibroblasts; actives raise or lower the signal. In short, it runs like this: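 Primary human foreskin fibroblasts (hDFCGF system) dosed with chemical; IL-8 measured by ELISA 24 hours later. Bidirectional curve fitting relative to DMSO baseline; cytotoxicity tracked in parallel cultures by SRB total protein staining.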

Read-out in assay [19]: Macrophage colony-stimulating factor (MCSF), CSF1 (gene 1435)
The assay can be described thus: BSK_hDFCGF_MCSF: BioMAP Diversity Plus: hDFCGF Assay for Macrophage colony-stimulating factor (MCSF) Biomarker Activity (AID 2283060). The conditions noted are these: primary human foreskin fibroblasts; actives raise or lower the signal. In short, it runs like this: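 Human foreskin fibroblast primary cultures; M-CSF measured by ELISA 24 hours after chemical dosing. Bidirectional fitting relative to DMSO, with overt cytotoxicity tracked by parallel SRB total-protein staining (0.1% SRB, 10% TCA fixation, 560 nm).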

The AC50 is the concentration giving half of the maximal activity seen.

Active and inactive are the calls of the source. How the source made its calls: active means hit-call score of the fitted dose curve at least 0.9, where 1 is the maximum; inactive means score below 0.9.

As to `CC(C)C(=O)Nc1ccc([N+](=O)[O-])c(C(F)(F)F)c1`, the outcome in [1], in [2], in [3], in assay [4], in [6] and in assay [7] was inactive. The result in assay [8], in assay [9], in assay [10], in assay [11], in assay [12] and in assay [13] was inactive. For the same compound, the outcome in [14], in [15], in assay [17], in assay [18] and in assay [19] was inactive. Further, the AC50 was 4.78 µM (active) in assay [5] and 31.7 µM (active) in assay [16].
In the case of `O=C(O)c1cccc(C[C@@H]2COc3ccc(OCc4nc5cc(F)ccc5s4)cc3[C@@H]2O)c1`, the outcome in assay [1], in [2], in assay [3], in assay [4], in assay [5] and in [6] was inactive. Further, the outcome in assay [8], in assay [9], in assay [10], in assay [11], in assay [12] and in assay [13] was inactive. Besides, the outcome in assay [14], in assay [15], in assay [16], in assay [17] and in [18] was inactive. In addition, the AC50 in assay [7] is 12.9 µM (active); in [19], 13.8 µM (active).
With `C=CCc1cc(S(=O)(=O)c2ccc(O)c(CC=C)c2)ccc1O`, the AC50 was 7.78 µM (active) in assay [1]; 17.6 µM (active) in assay [2]; 13.6 µM (active) in [3]; 28.2 µM (active) in [4]; 32.2 µM (active) in [5]; 16.2 µM (active) in assay [6]. Also, the AC50 in assay [7] is 14.3 µM (active); in [8], 31.4 µM (active); in assay [9], 28.3 µM (active); in assay [10], 31.2 µM (active); in assay [12], 36.7 µM (active); in assay [13], 29 µM (active). Besides, the concentration at half-maximal activity (AC50) in assay [14] was 21.7 µM (active); in [15] it was 35.7 µM (active); in [16], 6.52 µM (active); in assay [18] it was 34.4 µM (active); in [19], 27 µM (active). The result in assay [11] and in assay [17] was inactive.
Regarding `CCOc1ccc2[nH]cc(C(=O)NCc3ccccc3)c(=O)c2n1`, the outcome in assay [1], in [2], in assay [3], in assay [4], in assay [5] and in assay [6] was inactive. Also, the result in assay [7], in [8], in assay [9], in assay [10], in assay [11] and in assay [12] was inactive. In addition, the outcome in assay [13], in assay [14], in [15], in [16], in assay [18] and in assay [19] was inactive. Further, the AC50 in [17] is 3.97 µM (active).
Take `CCCCCCCCN(C)C`: the outcome in [1], in assay [2], in assay [3], in [4], in [5] and in [6] was inactive. Moreover, the result in assay [7], in [8], in assay [9], in assay [10], in [11] and in assay [12] was inactive. For the same compound, the outcome in assay [13], in [14], in assay [15], in assay [16], in assay [17] and in assay [18] was inactive. In assay [19], the result was inactive.
On to `FC(F)=C(F)C(F)(F)C(F)(F)C(F)(F)C(F)(F)C(F)(F)C(F)(F)F`, for which the outcome in assay [1], in [2], in assay [3], in assay [4], in [5] and in assay [6] was inactive. In addition, the result in [7], in assay [8], in [9], in [10], in assay [11] and in assay [12] was inactive. The result in [13], in assay [14], in [15], in [16], in assay [17] and in [18] was inactive. Besides, the outcome in assay [19] was inactive.
Regarding `NC(=O)NN=Cc1ccc([N+](=O)[O-])o1`, the outcome in assay [1], in assay [2], in [3], in assay [4], in [5] and in assay [6] was inactive. Further, the result in assay [7], in assay [8], in assay [9], in [10], in [11] and in [12] was inactive. Moreover, the result in assay [13], in [14], in [15], in assay [16], in assay [17] and in assay [18] was inactive. Moreover, the result in [19] was inactive.
